# In all, about 140,000 sequences were measured (“enrichment ratio after two sorts for PhoP signalling”: median about 0, highest 2% from about 11 on). This is one part of a sample in which the highest values are shown more often than they occur.
# B1: PhoQ; a variant is named by its letters at X, in order, P23837 (parent)
# chain: MKKLLRLFFPLSLRVRFLLATAAVVLVLSLAYGMVALIGYSVSFDKTTFRLLRGESNLFYTLAKWENNKLHVELPENIDKQSPTMTLIYDENGQLLWAQRDVPWLMKMIQPDWLKSNGFHEIEADVNDTSLLLSGDHSIQQQLQEVREDDDDAEMTHSVAVNVYPATSRMPKLTIVVVDTIPVELKSSYMVWSWFIYVLSANLLLVIPLLWVAAWWSLRPIEALAKEVRELEEHNRELLNPATTRELTSLVRNLNRLLKSERERYDKYRTTLTDLTHSLKTPLXXLQXXLRSLRSEKMSVSDAEPVMLEQISRISQQIGYYLHRASMRGGTLLSRELHPVAPLLDNLTSALNKVYQRKGVNISLDISPEISFVGEQNDFVEVMGNVLDNACKYCLEFVEISARQTDEHLYIVVEDDGPGIPLSKREVIFDRGQRVDTLRPGQGVGLAVAREITEQYEGKIVAGESMLGGARMEVIFGRQHSAPKDE
# Variants of: B1
# Assay: enrichment ratio after two sorts for PhoP signalling (ratio (wild type AVST 3.29)); higher = more functional
# Settings: with PhoP (E. coli)
row,Variant,enrichment ratio
1,PPHG,≤ 0.25
2,ISCM,2.52
3,EMGW,≤ 0.25
4,YGNI,≤ 0.25
5,VDAC,≤ 0.25
6,QMES,≤ 0.25
7,CLVG,≤ 0.25
8,FPHK,≤ 0.25
9,WEIR,≤ 0.25
10,QELH,≤ 0.25
11,AEYR,≤ 0.25
12,AELH,11.9
13,AENI,≤ 0.25
14,MELH,6.92
15,AENS,16
16,AELL,12.1
17,GSMR,≤ 0.25
18,VMYM,≤ 0.25
19,VVSV,≤ 0.25
20,RPHF,≤ 0.25
21,TIYY,≤ 0.25
22,SIAI,11.6
23,AMAI,14.3
24,KMAI,≤ 0.25
25,WIAI,≤ 0.25
26,KYAI,≤ 0.25

row,Variant,enrichment ratio
1,NMAI,≤ 0.25
2,AKAI,5.1
3,TIAI,11.7
4,SIYY,≤ 0.25
5,TIAT,10.2
6,AIAI,12.7
7,VKNM,≤ 0.25
8,NFFL,≤ 0.25
9,GWNK,≤ 0.25
10,RLRM,≤ 0.25
11,RGTH,≤ 0.25
12,YTEG,≤ 0.25
13,YVMY,≤ 0.25
14,DNCH,≤ 0.25
15,GTCF,1.25
16,MCSA,≤ 0.25
17,FSEL,≤ 0.25
18,GNAI,7.21
19,ANCS,2.95
20,ANAI,30.1
21,EQHH,≤ 0.25
22,NSLL,3.55
23,NRLL,≤ 0.25
24,FQLL,5.35
25,MSLT,4.06
26,MSLL,13.3

row,Variant,enrichment ratio
1,QFLL,≤ 0.25
2,QPLL,≤ 0.25
3,YSLL,11.4
4,KSLL,≤ 0.25
5,FCLL,10.7
6,FSLL,13.5
7,TSLL,14
8,TRIL,5.95
9,WDTG,≤ 0.25
10,RKRR,≤ 0.25
11,VQAF,≤ 0.25
12,TDFE,≤ 0.25
13,NRKC,≤ 0.25
14,KMVF,≤ 0.25
15,SILL,1.4
16,SSLL,19.9
17,SYLL,0.392
18,STGV,13.4
19,QEGV,≤ 0.25
20,SRGV,≤ 0.25
21,KYGV,≤ 0.25
22,SEGV,11.7
23,YTGV,≤ 0.25
24,KCGV,≤ 0.25
25,TMHV,0.946
26,TMGV,12.1

row,Variant,enrichment ratio
1,FHNP,≤ 0.25
2,WDYS,≤ 0.25
3,LVGT,≤ 0.25
4,RDTF,≤ 0.25
5,VQAH,≤ 0.25
6,PCAG,≤ 0.25
7,LCRQ,≤ 0.25
8,YPYC,≤ 0.25
9,TLQH,21.1
10,THQH,23.5
11,TLKH,≤ 0.25
12,NHQH,≤ 0.25
13,SHQH,≤ 0.25
14,KSQH,≤ 0.25
15,RRNN,≤ 0.25
16,TVNT,8.93
17,AHNM,5.49
18,NMYM,≤ 0.25
19,TQPV,≤ 0.25
20,QRAQ,≤ 0.25
21,MGNT,≤ 0.25
22,MGAT,18.8
23,MKAQ,≤ 0.25
24,MGAQ,18.9
25,MGKR,≤ 0.25
26,MGAN,12.6

row,Variant,enrichment ratio
1,MGWN,18.9
2,MGNL,≤ 0.25
3,MGDN,≤ 0.25
4,MGLT,5.67
5,TGAN,2.47
6,REVQ,≤ 0.25
7,RQWC,≤ 0.25
8,SLFD,≤ 0.25
9,VERW,≤ 0.25
10,LTMP,≤ 0.25
11,VRTD,≤ 0.25
12,TDMT,10.8
13,QVFF,≤ 0.25
14,YTFN,≤ 0.25
15,MGAI,16.1
16,MGAG,1.81
17,MKFN,≤ 0.25
18,MTFN,16.9
19,MGCS,6.13
20,TGFN,≤ 0.25
21,MIFN,11
22,MGFN,11.6
23,QLDR,≤ 0.25
24,GINV,≤ 0.25
25,SIAD,7.06
26,YITI,≤ 0.25

row,Variant,enrichment ratio
1,YTPA,≤ 0.25
2,PENS,≤ 0.25
3,SNDM,≤ 0.25
4,YECS,14.8
5,YECH,6.45
6,FTCC,≤ 0.25
7,FTCV,0.528
8,YEQP,≤ 0.25
9,YECK,≤ 0.25
10,YEES,≤ 0.25
11,YECI,0.32
12,FTCQ,7.15
13,YECV,22.8
14,YECC,56.2
15,YECQ,30.7
16,PGAC,≤ 0.25
17,FIVG,≤ 0.25
18,QDLS,≤ 0.25
19,SILG,8.57
20,TSLG,14.5
21,SSLG,16.1
22,SRLG,≤ 0.25
23,PSLG,≤ 0.25

# — a collection of fitness landscapes (doi:10.1126/science.1257360)
